A selection: hits, their analogues and other compounds. The true share with any hit is near 2.8%.
PAX8 inh HTS: inhibitors of PAX8 transcriptional activity in RMG-I cells; RMG-I TPO-luciferase reporter, SteadyGlo, 24 h; inhibition, % at 12.6 µM; hit rate 1.2% among 360,000; AID 652154;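 active = mean replicate inhibition at least 60% with every replicate also reaching 60%; inconclusive = only one of the two criteria is met; inactive = mean below 60% and not all replicates reaching 60%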;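 note: luciferase light reporting Pax8 driven TPO promoter activity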
TROY signal inh: blocks TROY-dependent signaling in reporter cells | Q293 LMP1-TROYcd NF-kB luciferase reporter, 4 h | inhibition, % at 10 µM | hit rate 0.98% among 360,000 | AID 1347056;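 active = compounds whose plate-normalised and pattern-corrected inhibition of the luciferase reporter signal at the single screening dose is 50% or more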
EWS-Fli inh: inhibitors of EWS/Fli oncoprotein transcriptional activity. AID 651661. A673 NR0B1-luciferase reporter, viability-normalised. hit rate 0.67% among 350,000. inhibition, % at 12.6 µM;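 active = mean inhibition of at least 50% after viability correction, with every replicate also passing that limit; inconclusive = mean reaches 50% but only one of two replicates passes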;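 note: firefly luciferase signal divided by Alamar Blue viability fluorescence both relative to DMSO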
LGR2 inh: blocks bursicon-induced cAMP signaling via Drosophila LGR2 | hit rate 0.35% among 380,000 | AID 720647 | inhibition, % at 9.99 µM | HEK293 LGR2, CRE-luciferase, bursicon-stimulated, 4 h;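 active = drop in luminescence signal, shown as inhibition above about 50% in the replicate tests, limit read from the data, passing the limit was not always enough; inconclusive = probably only some replicates passing the limit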;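 note: agonist challenge used bursicon conditioned medium at about half maximal strength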
TWEAK Fn14 block: inhibitors of TWEAK-Fn14 interaction signaling; AID 1159606; TWEAK-stimulated Fn14 reporter cells, luciferase luminescence, 8 h; inhibition, % at 10 µM; hit rate 2% among 360,000; in the data active = inhibition above about 50%
Hits are given with their value; - = inactive; ? = inconclusive; . = no result shown.

SMILES | PAX8 inh HTS | TROY signal inh | EWS-Fli inh | LGR2 inh | TWEAK Fn14 block
CC1CCN(c2nc3ccc(C(=O)O)cc3s2)CC1 | . | - | . | . | 96
COc1cccc(/C=C/C(=O)OCC(=O)c2ccc(C)c(C)c2)c1OC | - | - | - | - | -
COc1cccc(N2CCN(c3nc(-c4ccccc4C)cc(=O)[nH]3)CC2)c1 | 70 | - | - | - | -
COc1ccc(-c2c(C)nc3c(-c4ccsc4)cnn3c2N)cc1 | - | 57 | - | - | -
Cc1ccc(S(=O)(=O)N(C)C[C@@H]2Oc3ccc(NC(=O)CCN4CCOCC4)cc3CC(=O)N([C@H](C)CO)C[C@H]2C)cc1 | - | . | - | - | .
Nc1ccc(-c2nc3c(Cl)cc(N)cc3[nH]2)cc1 | . | 62 | . | . | 67
C[C@@H]1CN([C@H](C)CO)C(=O)Cc2cc(NC(=O)C3CC3)ccc2O[C@@H]1CN(C)Cc1ccc2c(c1)OCO2 | - | . | - | - | .
COc1cccc(-c2nc(-c3ccccn3)no2)c1 | 70 | . | . | . | .
COC(=O)c1ccc(=O)n(Cc2ccco2)c1 | . | - | . | . | -
C[C@@H](NC(=O)C[C@@H]1CC[C@H](NC(=O)CN2CCOCC2)[C@H](CO)O1)c1ccccc1 | - | . | - | - | .
CC(=O)OCCCNc1cc(Sc2nc3ccccc3s2)c2nonc2c1[N+](=O)[O-] | . | - | . | . | -
C/C(=C\c1ccc(N)cc1)c1nc2ccccc2[nH]1 | - | - | - | - | -
CN(C)c1ccc(N=Cc2ccco2)cc1 | . | - | . | . | 51
O=C(C[C@@H]1C[C@@H]2c3cc(NC(=O)c4cccnc4)ccc3O[C@@H]2[C@H](CO)O1)NCc1ccc(Oc2ccccc2)cc1 | - | . | - | - | .
COc1ccc2nc3n(c(=O)c2c1)-c1ncccc1C(=O)NC3CC(C)C (configuration not stated) | - | - | - | - | 76
COc1ccc(N(C(=O)c2ccco2)S(=O)(=O)c2ccccc2)cc1 | . | - | . | . | -
C/C=C/c1ccc([C@@H]2[C@@H](CO)N(C(C)=O)[C@H]2CNC(=O)CC2CC2)cc1 | - | . | - | - | .
COc1ccc2c3c(n(C)c2c1)[C@H](CO)N(C(=O)Nc1ccc(F)cc1)CC31CCN(S(=O)(=O)c2cccc(C)c2)CC1 | 89 | . | - | - | .
C[C@H](NC(=O)C[C@H]1CC[C@H]2[C@@H](COC[C@H](O)CN2C(=O)Nc2ccccc2)O1)c1ccccc1 | - | . | - | - | .
C[C@@H]1CN([C@@H](C)CO)C(=O)c2cc(/C=C/c3ccccc3)cnc2O[C@@H]1CN(C)Cc1cncnc1 | - | . | - | - | .
Cc1nn(-c2ccccc2)c(C)c1NC(=O)COC(=O)c1ccccc1OC(F)F | - | 51 | - | - | -
CN(CC(=O)Nc1cccc(F)c1)CC(=O)Nc1cccc(S(=O)(=O)N(C)c2ccccc2)c1 | - | - | - | . | -
O=C(CSc1ccc(Cl)cc1)Nc1cccc(-c2nc3ncccc3o2)c1 | . | 67 | . | . | 71
CC1(C)CC(=O)C2=C(C1)Oc1nc3ccccc3cc1C2C(C#N)C#N (configuration not stated) | . | - | . | . | 68.6
O=c1[nH]c2cc([N+](=O)[O-])ccc2c2ccccc12 | - | - | - | - | -
SMILES | PAX8 inh HTS | TROY signal inh | EWS-Fli inh | LGR2 inh | TWEAK Fn14 block
CCOC(=O)NC(C(Cl)(Cl)Cl)S(=O)(=O)c1ccccc1 (configuration not stated) | - | - | - | - | -
COc1cc(/C=C/C(=O)Nc2ccc(OC)c(S(=O)(=O)N3CCOCC3)c2)ccc1OC(F)F | - | 56.7 | - | - | -
O=C(O)c1ccc(N/N=C/c2cccc(C(F)(F)F)c2)cc1 | - | - | - | - | -
O=C(N[C@H]1CC[C@@H](CCn2cc(-c3ccccn3)nn2)O[C@@H]1CO)c1ccncc1 | - | . | - | - | .
Cc1ccc(-c2csc(NC(=O)CSc3nc4ccccc4[nH]3)n2)cc1 | - | 57 | . | - | 72
Cc1ccc(NC(=O)c2nc(S(=O)(=O)Cc3ccccc3C)ncc2Cl)cc1C | - | 85.6 | . | - | 82.8
O=C(O)c1ccc(N2C(=O)CSC2=S)cc1 | - | - | - | - | 68
COc1ccc2[nH]c3c(c2c1)CCn1c-3nc2ccccc2c1=O | . | - | . | . | 51.4
Cc1nn(C(=O)c2c(-c3ccccc3)noc2C)c(C)c1N=Nc1cc(C(F)(F)F)cc(C(F)(F)F)c1 | - | 68 | - | - | -
C[C@H](CO)N1C[C@H](C)[C@@H](CN(C)Cc2ccncc2)Oc2ccc(NC(=O)C3CCCCC3)cc2C1=O | - | . | - | - | .
COc1ccc(S(=O)(=O)Nc2ccc3c(c2)CC(=O)N([C@H](C)CO)C[C@H](C)[C@@H](CN(C)Cc2ccc(-c4ccccc4)cc2)O3)cc1 | 75.6 | . | - | - | .
CN1C2CCC1/C(=C\c1ccc(F)cc1)C(=O)/C2=C/c1ccc(F)cc1 | - | - | . | - | 64.6
COc1cccc(S(=O)(=O)N2C[C@@H](O)COC[C@@H]3O[C@H](CC(=O)N4CCOCC4)CC[C@H]32)c1 | - | . | - | - | .
COc1ccc(CCN(/C=C2\Sc3ccccc3C2=O)C(C)=O)cc1OC | - | 56 | - | . | -
C[C@H]1CN([C@@H](C)CO)C(=O)c2cc(N(C)C)ccc2O[C@@H]1CN(C)C | - | . | - | . | .
COc1cc(C2c3cc4c(cc3C(O)C3COCC23)OCO4)cc(OC)c1OC (configuration not stated) | . | - | - | - | -
CO[C@@H]1CN(C)C(=O)c2ccc(NS(=O)(=O)c3ccccc3)cc2OC[C@@H](C)NC[C@@H]1C | . | . | - | - | .
O=C(NCCCSc1ccccc1)c1cc(Cl)ccc1O | - | - | . | - | 55
CCOC(=O)c1ccc(-c2ccc(/C=N/NC(=O)CN(c3cccc(C)c3)S(C)(=O)=O)o2)cc1 | - | - | - | - | -
Cc1ccccc1-c1ccc2c(c1)O[C@H](CN(C)C(=O)Nc1ccc(C(F)(F)F)cc1)[C@H](C)CN([C@H](C)CO)S2(=O)=O | 83 | . | - | - | .
c1ccc2[nH]c(-c3cscn3)nc2c1 | - | - | - | - | -
CC1(C)CC(N2CCN(c3ccccc3)CC2)=CC(=[N+]2CCCC2)C1 | . | - | . | - | -
CC(C)(C)c1ccc(-c2nc(-c3ccncc3)no2)cc1 | . | 72.4 | - | ? | 78.8
COCC(=O)Nc1ccc2c(c1)OC[C@@H](C)N(C(=O)C1CCCC1)C[C@H](C)[C@H](OC)CN(C)C2=O | - | . | - | - | .
O=C1NC(=O)/C(=C/c2cccc([N+](=O)[O-])c2)N1 | - | - | - | - | -
Cc1ccc2nc(-c3sc4nc(C)ccc4c3N)[nH]c2c1 | . | - | . | . | 71
O=C(Cc1nc2ccccc2[nH]1)c1cccc([N+](=O)[O-])c1 | 62 | - | - | ? | -
O=C(c1ccc2c(c1)OCO2)N1CC[C@@H]2[C@@H](CO)Nc3ccc(-c4ccccc4)cc3[C@@H]21 | - | . | - | - | .

High-throughput results as filed in PubChem.
